Some test systems named below: NCI-H23 lung; NCI-H460 lung; 786-0 renal; MDA-MB-231 breast; SF-268 CNS; SF-539 CNS; M14 melanoma; SNB-75 CNS; PC-3 prostate; UACC-62 melanoma; SK-MEL-28 melanoma; ACHN renal; OVCAR-5 ovarian; OVCAR-3 ovarian; NCI/ADR-RES ovarian; SW-620 colon; MCF7 breast; HCT-116 colon; DU-145 prostate; KM12 colon.
What all share (assay): NCI-60 one-dose screen, 48 h (100 = growth as untreated, 0 = no growth, -100 = all killed)
What all share (settings): 10 µM unless noted

The structures appear in SMILES notation. About 83,000 compounds went through this panel and 20% of them were active in at least one assay; those are over-represented in the sample as a whole.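 In brief: 96-well plates, 48 h treatment, single concentration, percent growth endpoint.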 Unmarked numbers belong to inactive results. Activity calls are given as the source filed them. How the source made its calls: active means growth percent below 10; inactive means the rest.

As for `CC(=O)[O][Hg][CH2]C1(C)COC(C)([CH2][Hg][O]C(C)=O)CO1` (configuration not stated), the growth is 65.4% in the assay on NCI-H23 lung; 78.1% in the assay on NCI-H460 lung; 79% in the assay with 786-0 renal; 42.8% in the assay on MDA-MB-231 breast; 88.2% with SF-268 CNS; -87.2% (active) with SF-539 CNS. The growth is 39% with M14 melanoma; 38% in the assay with SNB-75 CNS; 89.5% with PC-3 prostate; 95.8% in the assay with UACC-62 melanoma; 18.3% in the assay on SK-MEL-28 melanoma; 63.1% in the assay on ACHN renal. For the same compound, the growth in the assay with OVCAR-5 ovarian is 114%; in the assay on OVCAR-3 ovarian, -100% (active); in the assay with NCI/ADR-RES ovarian it was 94.9%; in the assay on SW-620 colon it was -92.3% (active); with MCF7 breast it was -81.1% (active); in the assay with HCT-116 colon it was -86.2% (active).

On to `N#Cc1ncc(/N=C/c2ccc(N(CCCl)CCCl)cc2)s1`, for which the growth is 58.2% in the assay on NCI-H23 lung; 22.7% with NCI-H460 lung; 29% in the assay on 786-0 renal; 49.2% in the assay with DU-145 prostate; 94.5% in the assay on MDA-MB-231 breast; 65.5% in the assay with SF-268 CNS. The growth in the assay with SF-539 CNS is 40.7%; with M14 melanoma, 86.8%; in the assay on SNB-75 CNS it was 61.6%; in the assay with PC-3 prostate, 66.9%; with UACC-62 melanoma, 32%; in the assay with SK-MEL-28 melanoma, 102%. For the same compound, the growth was 33.8% in the assay with ACHN renal; 100% in the assay on OVCAR-5 ovarian; 78.5% in the assay on OVCAR-3 ovarian; 70.8% with NCI/ADR-RES ovarian; 79.4% in the assay on SW-620 colon; 48.7% in the assay on MCF7 breast. For the same compound, the results for the growth with HCT-116 colon and in the assay on KM12 colon were 71.6% and 95.3%, respectively.

On to `N#C[Se]CCCNS(=O)(=O)C1CC2C=CC1C2` (configuration not stated), for which the growth was -37.5% (active) in the assay on NCI-H23 lung; -18.3% (active) in the assay on NCI-H460 lung; -87.4% (active) in the assay with 786-0 renal; -68% (active) with DU-145 prostate; -71.8% (active) in the assay on MDA-MB-231 breast; -55.7% (active) with SF-268 CNS. The growth in the assay with SF-539 CNS was -77.9% (active); in the assay with M14 melanoma, -47.9% (active); in the assay on PC-3 prostate, -19.2% (active); in the assay with UACC-62 melanoma, -54.1% (active); in the assay on SK-MEL-28 melanoma it was -15.3% (active); in the assay with ACHN renal, -67% (active). The growth was 4.98% (active) in the assay on OVCAR-5 ovarian; -63.6% (active) in the assay with OVCAR-3 ovarian; -3.8% (active) with NCI/ADR-RES ovarian; 1.26% (active) in the assay on SW-620 colon; 2.16% (active) in the assay on MCF7 breast; -31.9% (active) in the assay on HCT-116 colon. Further, in the assay with KM12 colon, the growth is -5.35% (active).

`C/C1=C/C(=O)O[C@@H]2C[C@@H](CC[C@H](C)/C=C\C=C\CC1)O[C@@](OCCc1ccccc1)([C@@H]1CSC(=O)N1)C2`: the growth in the assay on NCI-H23 lung was 35.1%; in the assay with NCI-H460 lung, 21.6%; with 786-0 renal it was 9.36% (active); in the assay with DU-145 prostate, -2.11% (active); in the assay on MDA-MB-231 breast, 11.8%; in the assay on SF-268 CNS, -42.9% (active). Further, the growth in the assay on SF-539 CNS was 9.84% (active); in the assay with M14 melanoma, 38.5%; in the assay with SNB-75 CNS, -62.8% (active); with PC-3 prostate, 18.3%; in the assay with UACC-62 melanoma, 24.3%; in the assay with ACHN renal, 7.46% (active). Also, the growth in the assay with OVCAR-5 ovarian is 11.2%; in the assay with OVCAR-3 ovarian it was -48.7% (active); in the assay on NCI/ADR-RES ovarian it was 48.4%; in the assay on SW-620 colon, 59.3%; in the assay with HCT-116 colon it was 33.5%; in the assay with KM12 colon, 58.2%.

For `OC1CCCCC1N1CCC(c2ccccc2)CC1` (configuration not stated), the growth is 100% in the assay with NCI-H23 lung; 109% with NCI-H460 lung; 93.1% in the assay on 786-0 renal; 112% in the assay on DU-145 prostate; 119% in the assay with MDA-MB-231 breast; 106% in the assay with SF-268 CNS. Besides, the growth with SF-539 CNS is 119%; with M14 melanoma, 106%; in the assay on SNB-75 CNS, 86%; with PC-3 prostate, 91%; with UACC-62 melanoma, 115%; with SK-MEL-28 melanoma, 103%. Further, the growth in the assay with ACHN renal is 109%; with OVCAR-5 ovarian, 107%; in the assay with OVCAR-3 ovarian, 106%; in the assay on NCI/ADR-RES ovarian it was 99.7%; in the assay with SW-620 colon, 99.3%; in the assay with MCF7 breast, 94.1%. Also, the results for the growth with HCT-116 colon and with KM12 colon were 94.5% and 104%, respectively.

Turning to `N#CC(C#N)=Cc1ccc2ccccc2c1`, the growth is 100% with NCI-H23 lung; 104% in the assay with 786-0 renal; 109% with DU-145 prostate; 106% in the assay with MDA-MB-231 breast; 116% in the assay with SF-268 CNS; 107% in the assay with SF-539 CNS. Also, the growth is 104% with M14 melanoma; 103% with SNB-75 CNS; 95.7% in the assay on PC-3 prostate; 115% in the assay on UACC-62 melanoma; 113% with SK-MEL-28 melanoma; 107% with ACHN renal. For the same compound, the growth is 106% with OVCAR-5 ovarian; 117% with OVCAR-3 ovarian; 108% in the assay on NCI/ADR-RES ovarian; 103% in the assay with MCF7 breast; 107% in the assay on HCT-116 colon.

With `CC1([N+](=O)[O-])COP(=O)(Nc2ccc(F)cc2)OC1` (configuration not stated), the growth was 96.4% in the assay with NCI-H23 lung; 106% in the assay on NCI-H460 lung; 102% in the assay with 786-0 renal; 106% with DU-145 prostate; 118% with MDA-MB-231 breast; 99.7% in the assay with SF-268 CNS. For the same compound, the growth is 103% with SF-539 CNS; 101% with M14 melanoma; 95.6% with SNB-75 CNS; 95.5% in the assay with PC-3 prostate; 109% with UACC-62 melanoma; 116% in the assay on SK-MEL-28 melanoma. In addition, the growth with ACHN renal is 98.8%; in the assay with OVCAR-5 ovarian, 106%; with OVCAR-3 ovarian it was 104%; with NCI/ADR-RES ovarian, 102%; with SW-620 colon, 102%; in the assay with MCF7 breast, 100%. The growth in the assay on HCT-116 colon was 99.4%; with KM12 colon it was 95.8%.

For `COc1cc(CNCCc2ccc(Cl)cc2)cc(OC)c1O`, the growth in the assay on NCI-H23 lung was 67%; with NCI-H460 lung, 83.3%; in the assay on 786-0 renal it was 78.3%; with DU-145 prostate, 91%; in the assay on MDA-MB-231 breast, 72.2%; in the assay with SF-268 CNS, 73%. Further, the growth in the assay on SF-539 CNS is 68.7%; in the assay with M14 melanoma it was 64.8%; in the assay with SNB-75 CNS it was 44.6%; with PC-3 prostate, 52.9%; in the assay with UACC-62 melanoma, 61.2%; in the assay with SK-MEL-28 melanoma it was 69.9%. Further, the growth with ACHN renal was 75.6%; with OVCAR-5 ovarian, 86.7%; in the assay on OVCAR-3 ovarian it was 61%; with NCI/ADR-RES ovarian, 44.8%; in the assay on SW-620 colon, 64.1%; with MCF7 breast, 63.7%. The results for the growth in the assay on HCT-116 colon and in the assay on KM12 colon were 60.9% and 65.7%, respectively.

As to `Cn1cnnc1[S-].[Au+].c1ccc([PH+](c2ccccc2)c2ccccc2)cc1`, the growth is 15.8% with NCI-H23 lung; 58.5% in the assay with NCI-H460 lung; 1.78% (active) in the assay on 786-0 renal; 33.6% in the assay on DU-145 prostate; 30.3% in the assay with MDA-MB-231 breast; 12.5% in the assay with SF-268 CNS. Moreover, the growth was 15.4% with SF-539 CNS; -11.9% (active) in the assay with M14 melanoma; -62.3% (active) in the assay on SNB-75 CNS; 23.8% in the assay on PC-3 prostate; -15.1% (active) in the assay on UACC-62 melanoma; 10.5% in the assay on SK-MEL-28 melanoma. Also, the growth in the assay on ACHN renal is -42.3% (active); in the assay on OVCAR-5 ovarian, 91.9%; in the assay on OVCAR-3 ovarian it was -81.2% (active); in the assay with NCI/ADR-RES ovarian, 69.5%; with SW-620 colon, -49.3% (active); with MCF7 breast, -56.5% (active). In addition, the growth in the assay on HCT-116 colon is 3.71% (active); in the assay on KM12 colon, 58.3%.

Values taken from PubChem BioAssay (NCI).
